Records with an inconclusive call do not appear. A number with no mark means an inactive call. Activity calls are given as the source filed them. Calls come from the whole dose curve; as a rule, active = well fitted activation curve with a large enough effect in the signal ratio in the repeat runs, with a control signal flat (not every such curve was filed as active); inconclusive = weak or mixed curves, or effect the other way; inactive = no such curve, though single readings can be large or run the other way; the % refers to the signal ratio.
These compounds were tested against Androgen receptor (Homo sapiens) (UniProt P10275) (assay: qHTS assay to identify small molecule agonists of the androgen receptor (AR) signaling pathway (AID 743036)). Conditions: HEK293 AR-UAS-bla GripTite, beta-lactamase FRET ratio, 16 h; series mostly up to 62.4 µM; activation: at the top concentration.
Chain of Androgen receptor (Homo sapiens) (P10275 whole entry, looked up): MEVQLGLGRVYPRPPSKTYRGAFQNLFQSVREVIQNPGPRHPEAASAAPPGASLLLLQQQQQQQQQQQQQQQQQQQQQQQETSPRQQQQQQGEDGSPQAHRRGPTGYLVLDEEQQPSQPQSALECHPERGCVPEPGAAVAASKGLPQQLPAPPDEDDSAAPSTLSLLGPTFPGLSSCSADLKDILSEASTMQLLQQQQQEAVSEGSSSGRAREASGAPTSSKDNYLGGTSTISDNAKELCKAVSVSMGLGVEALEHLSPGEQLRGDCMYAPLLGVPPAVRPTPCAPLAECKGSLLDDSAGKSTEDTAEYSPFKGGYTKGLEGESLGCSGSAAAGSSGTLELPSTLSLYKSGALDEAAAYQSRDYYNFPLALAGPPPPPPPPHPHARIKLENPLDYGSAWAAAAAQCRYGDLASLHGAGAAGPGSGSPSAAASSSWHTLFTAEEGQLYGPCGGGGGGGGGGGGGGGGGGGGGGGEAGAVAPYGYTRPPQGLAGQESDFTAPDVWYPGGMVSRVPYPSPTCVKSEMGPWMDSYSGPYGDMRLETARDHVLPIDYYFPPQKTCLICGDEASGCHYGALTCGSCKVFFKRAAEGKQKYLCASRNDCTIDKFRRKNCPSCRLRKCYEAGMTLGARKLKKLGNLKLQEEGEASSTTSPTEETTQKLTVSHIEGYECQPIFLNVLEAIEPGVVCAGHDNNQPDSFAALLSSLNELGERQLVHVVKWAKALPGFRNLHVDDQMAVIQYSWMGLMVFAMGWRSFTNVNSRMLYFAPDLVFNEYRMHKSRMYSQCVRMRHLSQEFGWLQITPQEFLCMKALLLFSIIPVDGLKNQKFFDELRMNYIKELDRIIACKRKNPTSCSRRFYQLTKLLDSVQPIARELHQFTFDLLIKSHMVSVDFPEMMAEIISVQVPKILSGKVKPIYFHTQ
Description: U.S. Tox21 Program National Center for Advancing Translational Sciences [NCATS] NIH Chemical Genomics Center [NCGC] U.S. Environmental Protection Agency [EPA] National Institutes of Environmental Health Sciences [NIEHS] National Toxicology Program [NTP] U.S. Food and Drug Administration [FDA] Tox21 Assay Overview: Androgen receptor (AR), a nuclear hormone receptor, plays a critical role in AR-dependent prostate cancer and other androgen related diseases. Endocrine disrupting chemicals (EDCs) and their interactions with steroid hormone receptors like AR may cause disruption of normal endocrine function as well as interfere with metabolic homeostasis, reproduction, developmental and behavioral functions. To identify the compounds that activate AR signaling, GeneBLAzer AR-UAS-bla-GripTite cell line (Invitrogen, Carlsbad, CA, USA) containing a beta-lactamase reporter gene under the control of an Upstream Activator Sequence (UAS) stably integrated into HEK293 cells was used to screen the Tox21 10K compound library.
Tox21 Assay Protocol Summary: AR-bla cells were dispensed at 2,000 cells/6 uL/well of assay medium into black wall/clear-bottom 1536-well plates using a Multidrop Combi (ThermoFisher Scientific, Waltham, MA) dispenser. After the assay plates were incubated at 37C and 5% CO2 for 4 h, 23 nL of compounds dissolved in DMSO, positive controls or DMSO only was transferred to the assay plate by a Pintool station (Kalypsys, San Diego, CA). The plates were incubated at 37C and 5% CO2 for 16 h. Then 1 uL of LiveBLAzerTM B/G FRET substrate was added using a Bioraptr Flying Reagent Dispenser (FRD) workstation (Beckman Coulter, Indianapolis, IN, USA). The plates were incubated at room temperature for 2 h, and fluorescence intensity was measured by an Envision plate reader (PerkinElmer, Shelton, CT).
% is set by controls: 0 for no effect and ±100 for the full control effect; potency is the fitted concentration of half-maximal effect.

SMILES	activation	Potency
C=C1CC[C@H](O)CC1=C/C=C1\CCC[C@]2(C)[C@@H]([C@H](C)CCCC(C)(C)O)CC[C@@H]12	3.28%	
CCC(=O)Oc1ccc2c(c1)CC[C@@H]1[C@@H]2CC[C@]2(C)[C@@H](OC(=O)CC)CC[C@@H]12		2.39 µM (active)
CC(NNC(=O)c1ccccc1)c1ccccc1 (stereo not given)	-13.2%	
CC(=O)O[C@H]1C[C@@]2(C)[C@@H](C[C@@H](O)[C@H]3[C@@]4(C)CC[C@@H](O)[C@@H](C)[C@@H]4CC[C@@]32C)/C1=C(\CCC=C(C)C)C(=O)O	-9.92%	
CC(=O)OCC(=O)[C@@]1(O)[C@H](C)C[C@H]2[C@@H]3C[C@H](F)C4=CC(=O)C=C[C@]4(C)[C@H]3[C@@H](O)C[C@@]21C		1.34 µM (active)
CCCCCCCCCCCCCCCCCCCCCC(=O)Nc1ccn([C@@H]2O[C@H](CO)[C@@H](O)[C@@H]2O)c(=O)n1	-4.97%	
CCc1ccc(S(=O)(=O)O)cc1	-0.291%	
CC(C)CN(C[C@@H](O)[C@H](Cc1ccccc1)NC(=O)O[C@@H]1CCOC1)S(=O)(=O)c1ccc(N)cc1	-0.0208%	
CC(=O)O[C@]1(C(C)=O)CC[C@H]2[C@@H]3CCC4=CC(=O)CC[C@]4(C)[C@@]3(F)[C@@H](O)C[C@@]21C	8.96%	
CCCOc1cc(N)ccc1C(=O)OCCN(CC)CC	-5.66% [at 29.2 µM]	
Cc1cc(C)c(NC(=O)C[C@H](CC(=O)O)c2cccc3ccccc23)c(C(=O)N2CCC3(CCCC3)CC2)c1	-14%	
CC(CN(C)C)CN1c2ccccc2S(=O)(=O)c2ccccc21 (stereo not given)	-0.98%	
CCOC(=O)CCC(=O)O[C@H]1[C@H](O[C@@H]2[C@@H](C)[C@H](O[C@H]3C[C@@](C)(OC)[C@@H](O)[C@H](C)O3)[C@@H](C)C(=O)O[C@H](CC)[C@@](C)(O)[C@H](O)[C@@H](C)C(=O)[C@H](C)C[C@@]2(C)O)O[C@H](C)C[C@@H]1N(C)C	7.17%	
O=C(O)CC/C=C\CC[C@@H]1[C@@H](N2CCCCC2)[C@@H](O)C[C@@H]1OCc1ccc(-c2ccccc2)cc1	-6.73%	
CCCCCCCCCCCCCCCCCC(=O)OC[C@@H](O)[C@H]1OC[C@H](O)[C@H]1O	0.827%	
COC(F)(F)C(Cl)Cl	16.5%	
CCN(CC)c1ccc(N=Nc2ccc(S(=O)(=O)N(C)C)cc2)c(S(=O)(=O)NCC[n+]2ccccc2)c1	-0.66%	
C=C1CC[C@H](O)CC1=C/C=C1\CCC[C@]2(C)[C@@H]([C@H](C)CC[C@@H](O)C(C)(C)O)CC[C@@H]12	-1.46%	
CC1=C[C@H](O)CC(C)(C)[C@H]1/C=C/C(C)=C/C=C/C(C)=C/C=C/C=C(C)/C=C/C=C(C)/C=C/C1=C(C)C[C@@H](O)CC1(C)C	7.78%	
COC(=O)C1=C(C)NC(C)=C(C(=O)O[C@H]2CCN(Cc3ccccc3)C2)[C@H]1c1cccc([N+](=O)[O-])c1	-10.6%	

SMILES	activation	Potency
Nc1c(Br)cc(Br)cc1CNC1CCC(O)CC1 (stereo not given)		4.77 µM (active)
CC(CCc1ccc(O)cc1)NCC(O)c1ccc(O)cc1 (stereo not given)	-1.02%	
CO[C@H]1C[C@H](O[C@H]2[C@H](C)[C@@H](O[C@@H]3O[C@H](C)C[C@H](N(C)C)[C@H]3OC(C)=O)[C@@H](C)C[C@]3(CO3)C(=O)[C@H](C)[C@@H](OC(C)=O)[C@@H](C)[C@@H](C)OC(=O)[C@@H]2C)O[C@@H](C)[C@@H]1OC(C)=O	12.1% [at 29.2 µM]	
OCC(O)COc1ccc(Cl)cc1 (stereo not given)	-0.0392%	
COc1cc2c(cc1OC)[C@@H](c1ccccc1)CN(C)CC2	6.88%	
CN(C)CCCN1c2ccccc2C(C)(C)c2ccccc21	-0.107%	
CC1(C)S[C@@H]2[C@H](NC(=O)C(C(=O)Oc3ccc4c(c3)CCC4)c3ccccc3)C(=O)N2[C@H]1C(=O)O (stereo not given in full)	-1.68%	
O=C(O)c1ccc(NC(=O)[C@H](Cc2ccc(O)cc2)NC(=O)c2ccccc2)cc1	-0.0397%	
Cc1cccc(C)c1N(CCCc1cccnc1)C(=O)C(C)N (stereo not given)	-8.04%	
CCCCCCCCCCCCOCCCN	-4%	
Cc1ncc(C[n+]2csc(CCOP(=O)(O)OP(=O)(O)O)c2C)c(N)n1	0.236%	
Cc1cccc(C)c1NC(=O)NC1=CCCN1C	0.0793%	
CN(C)CC/C=C1/c2ccccc2CSc2ccccc21	3.1% [at 29.2 µM]	
O=C(OC[C@H]1O[C@](O)(COC(=O)c2cccnc2)[C@@H](OC(=O)c2cccnc2)[C@@H]1OC(=O)c1cccnc1)c1cccnc1	-9.5%	
O=C(O)CCC/C=C\C[C@@H]1[C@@H](/C=C/[C@@H](O)COc2cccc(Cl)c2)[C@H](O)C[C@@H]1O	0.0055%	
[O]=[Bi][O][Bi]=[O]	16.3%	
C#C[C@]1(O)CC[C@H]2[C@@H]3CCC4=C/C(=N/O)CC[C@@H]4[C@H]3CC[C@@]21CC		4.25 µM (active)
O=C(O)c1cc(N=Nc2ccc(O)c(C(=O)O)c2)ccc1O	2.35%	
CCCCCCCCCCCCCC[n+]1ccc(C)cc1	-7.09%	
CC(C)[C@@H]1CC[C@@H](C)C[C@H]1OC(=O)c1ccccc1O	6.05%	

Reference: PubChem BioAssay (Tox21)
